Source: PubChem BioAssay (National Center for Advancing Translational Sciences (NCATS))
Most compounds without a hit are left out; they make up all but 11% or so of the library.
L3MBTL1 block: qHTS Assay for the Inhibitors of L3MBTL1; Lethal(3)malignant brain tumor-like protein 1 (Homo sapiens), Q9Y468; AlphaScreen L3MBTL1–H3K9me1 peptide binding; Potency, µM (titrated, usually from 57.1 µM), for the others: at the top dose activity, negative = inhibition, hits mostly inhibitors; 230,000 compounds, 0.66% hits; AID 485360, 2010; further: potency means the concentration at half of the fitted maximal effect; on the % scale 0 is the no-effect control and ±100 the full control effect; nearly all actives have a fitted effect of over 60% in size
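Displacement of a biotinylated histone H3(1-15) peptide monomethylated at Lys9 (75 nM) from L3MBTL1 (50 nM) was measured by AlphaScreen after a 30 min room-temperature compound incubation; cefsulodin titration served as intraplate control.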
BAZ2B block: qHTS Assay for Inhibitors of BAZ2B; AlphaScreen BAZ2B-H3K14Ac peptide displacement; Potency, µM (series often up to 114 µM), inactives show at the top dose activity change, negative = inhibition, usual class: inhibitors; Bromodomain adjacent to zinc finger domain protein 2B (Homo sapiens), Q9UIF8; AID 504333, 2011; 360,000 compounds, 4.4% hits; further: potency means the concentration at half of the fitted maximal effect; on the % scale 0 is the no-effect control and ±100 the full control effect; nearly all actives have a fitted effect of over 60% in size
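AlphaScreen displacement: compounds (up to 110uM) incubated 30 min at room temperature with a preformed 50 nM BAZ2B/50 nM biotinylated H3K14Ac peptide complex in PBS pH 7.4 with Tween-20. Donor and acceptor beads at 10 ug/mL final added, 20 min light-protected before reading.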
HP1b chromo inh: HTS for Inhibitors of HP1-beta Chromodomain Interactions with Methylated Histone Tails; AlphaScreen HP1-beta / biotin-H3K9me3 peptide binding; Potency, µM (top dose mostly 114 µM), for inactives: top-dose activity change, negative = inhibition, most hits filed as inhibitors; 390,000 compounds, 0.56% hits; AID 540317, 2011; further: potency means the concentration at half of the fitted maximal effect; nearly all actives have a fitted effect of over 70% in size
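AlphaScreen: HP1-beta (50 nM) preformed 30 min with biotin-H3(1-18)K9me3 peptide (50 nM) in PBS pH 7.4, 0.01% Tween-20. Compound added for 30 min at RT, then streptavidin donor/nickel chelate acceptor beads (10 ug/mL) for 30 min.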
G9a block: qHTS Assay for Inhibitors of Histone Lysine Methyltransferase G9a; Potency, µM (titrated, usually from 102 µM), for inactives: at the highest dose activity, negative = inhibition, hits mostly inhibitors; G9a H3K9 monomethylation, AlphaScreen, 2 h; AID 504332, 2011; 350,000 compounds, 8.8% hits; further: potency means the concentration at half of the fitted maximal effect; on the % scale 0 is the no-effect control and ±100 the full control effect; nearly all actives have a fitted effect of over 75% in size
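Methyltransferase reactions run at room temperature for 2 h (20 nM enzyme, 500 nM biotin-H3K9 peptide, 20 uM SAM) after a 15 min compound preincubation; product detected by AlphaScreen beads and anti-H3K9me1 antibody.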
PI5P4K alpha inh: qHTS for Inhibitors of phosphatidylinositol 5-phosphate 4-kinase (PI5P4K); Phosphatidylinositol 5-phosphate 4-kinase type-2 alpha (Homo sapiens), P48426; PI5P4Kalpha enzyme, ADP-Glo luminescence, 60 min; stronger effect = lower value; max response, %; 330,000 compounds, 1.2% hits; AID 652105, 2013; active means max response of -50% or lower; inconclusive means between -30% and -50%; inactive means -30% or higher; further: value at the top dose of about 77 µM; on the % scale 0 is the no-effect control and ±100 the full control effect
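Quantitative HTS of the MLSMR library against PI5P4Kalpha with substrate. ATP added last at 5 microM final; room temperature, 60 minutes. Remaining ATP depleted, ADP converted and read as luminescence.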
JMJD2A Tudor: qHTS Assay for Inhibitors of JMJD2A-Tudor Domain; Lysine-specific demethylase 4A (Homo sapiens), O75164; AlphaScreen JMJD2A-Tudor / H3K4me3 peptide binding; Potency, µM (highest dose often 114 µM), for inactives: top-dose activity change, negative = inhibition, most hits filed as inhibitors; 390,000 compounds, 4.4% hits; further: potency means the concentration at half of the fitted maximal effect; on the % scale 0 is the no-effect control and ±100 the full control effect; nearly all actives have a fitted effect of over 50% in size
Starred values were filed as active, the others as inactive; ? = inconclusive; / = no result shown; ! = a repeat was not active; [ ] = another dose, or the depositor's remark. Unless noted, the call rests on the fitted dose curve; in most records, active means well fitted inhibition curve with a large enough effect; inconclusive means small, poorly fitted or top-dose-only effect; inactive means no such curve, though single readings can be large or run the other way.

SMILES | L3MBTL1 block | BAZ2B block | HP1b chromo inh | G9a block | PI5P4K alpha inh | JMJD2A Tudor
Cc1ccc(CN(Cc2ccco2)C(=O)COc2cccc(C)c2C)o1 | / | 9% | 29% | -3%[59 µM] | / | ?
Cc1cc2c(cc1S(=O)(=O)NCc1ccc(F)cc1)OCC(=O)N2 | / | -27% | 20% | -42%[59 µM] | / | -23%
CCOc1ccc(-n2nnnc2SCC(=O)Nc2ccc(NC(C)=O)cc2)cc1 | 6% | -4% | 49% | -3% | 1 | 4%
CN(C)S(=O)(=O)c1cccc(NC(=O)c2cncc(Br)c2)c1 | -4% | 9% | 20% | 5%[59 µM] | -8 | -20%
COc1ccc(N2C(=O)CC(N3CCC(c4nc5ccccc5[nH]4)CC3)C2=O)cc1 (stereo not given) | / | 10% | 58% | 8%[12.7 µM] | -3 | 4%
COc1ccc(S(=O)(=O)NC2(C(F)(F)F)NC(=O)N(CCc3ccc(OC)c(OC)c3)C2=O)cc1 (stereo not given) | / | -17% | 27% | 50µM*! | 0 | -10%
COc1ccc(C(=O)/C(=C/c2cccs2)c2nc3ccccc3o2)cc1 | / | -33% | ? | ? | -11 | 45µM*
COc1ccc(-n2nnnc2CNC(=O)c2ccc(S(=O)(=O)N3CCOCC3)cc2)cc1 | -3% | 7% | 12% | -7%[0.501 µM] | -2 | -11%
O=C(O)c1ccc2nc(-c3ccccc3)c(-c3ccccc3)nc2c1 | -4% | 6% | 28% | 12%[59 µM] | -11 | -7%
COc1ccc(CSC(=N)N)cc1[N+](=O)[O-] | / | -2% | 41% | 3% | -6 | -17%
COc1cccc(OC)c1OCC(C)CNCC1CCCO1 (stereo not given) | / | ? | 71µM* | ? | / | 3.5µM*
COc1ccc(-c2nnc(SCC(=O)Nc3ccccc3)n2C)cc1 | -2% | 2% | 11% | -18% | / | 8%
Oc1c(N=Nc2ccccn2)ccc2ccccc12 | 11µM* | 3.2µM* | 5µM* | 19%[0.501 µM] | -10 | 2.8µM*
COc1ccc(Br)c(C(=O)N2CCN(S(=O)(=O)c3cccs3)CC2)c1 | / | 89µM* | 46% | -34% | 5 | -2%
COc1cccc(N2CCN(c3ccc4nnc(CCC(=O)Nc5cccc(C(C)=O)c5)n4n3)CC2)c1 | / | -11% | 7% | 11%[59 µM] | -26 | 16µM*
CC1CC=C2C(C#N)=C(N)C(C#N)(C#N)C(c3cccs3)C2C1 (stereo not given) | 3% | 3% | 46% | 40µM* | -24 | -17%
COCCN=C1NN=C(c2ccc(NC(C)=O)cc2)CS1 | 4%[11.4 µM] | -19% | -16% | ? | 9 | -29%
COC(=O)C(C)n1cnc2c(nnn2-c2ccccc2)c1=O (stereo not given) | 0% | -5% | 32% | 89µM* | -3 | -3%
O=C(Nc1ccccc1)c1sc2cc(C(F)(F)F)cnc2c1-c1cccs1 | / | 3% | 6% | ? | ? | 28µM*
O=C(COc1ccccc1)Nc1ccc(S(=O)(=O)N2CCCCCC2)cc1 | / | 3% | 15% | -5%[12.7 µM] | 4 | -4%
Cc1ccc(SCC(Cc2ccccc2)N2CCN(C)CCC2=O)cc1 (stereo not given) | / | / | 15% | / | / | -27%
C(=NN=C1c2ccccc2-c2ccccc21)c1ccc2c(c1)OCO2 | / | / | 50µM* | / | 28 | 20µM*
Cc1ccc(S(=O)(=O)/N=C2\C=C(Nc3cccc(C(=O)O)c3)C(=O)c3ccccc32)c(C)c1 | / | 8.9µM* | ? | 2.8µM* | -22 | 28µM*
C#CCOc1c(Cl)cc(/C=C2/C(=O)ON=C2C)cc1OC | / | -3% | 1% | 40µM* | 0 | -3%
COc1ccc(NC(=O)c2c(NCc3cccs3)sc3c2CCCC3)cc1 | / | -36% | -4% | 14µM* | / | ?
SMILES | L3MBTL1 block | BAZ2B block | HP1b chromo inh | G9a block | PI5P4K alpha inh | JMJD2A Tudor
O=C(Cc1cccc2ccccc12)N/N=C/c1ccc(F)cc1 | 8% | 10% | 33% | / | / | -13%
CC(C)(C)C(=O)N1CCn2c1nc1ccccc12 | -8% | 56µM* | -3% | 21% | 3 | -14%
Cc1ccc(Cn2cnc3nc4c(cc3c2=O)CC(C)CC4)cc1 (stereo not given) | / | -12% | 16%[57 µM] | 1%[59 µM] | / | -19%
COc1ccc(NC(=O)C(c2ccc(OC)cc2)n2c(=O)c(-c3ccco3)nc3ccccc32)cc1 (stereo not given) | / | / | / | / | -21 | /
Cc1ccc(-c2nn(-c3ccccc3)cc2C2SCC(=O)N2Cc2ccccc2)o1 (stereo not given) | -24% | ? | ? | 10µM* | 4 | ?
Cc1ccc(C(=O)O)cc1NS(=O)(=O)c1ccc2c(c1)oc(=O)n2C | / | -12% | 29% | -1% | -7 | -2%
COc1ccc2c(c1)cc(C(=O)N/N=C/c1c(O)c(C(=O)O)cc3ccccc13)n2C | / | -10% | 23% | -17% | -66* | ?
Cc1csc2nc(COc3ccc(NC(=O)c4ccccc4F)cc3)cc(=O)n12 | / | -24% | 42% | ? | / | -35%
COc1cccc(Nc2nc(C#N)nc(NC3CCCC3)n2)c1 | / | / | / | / | / | -3%
CCn1c(C)nc2cc(S(=O)(=O)N3CCCC3)ccc21 | 0% | 1% | -2% | -22%[59 µM] | 4 | -11%[11.4 µM]
Cc1cccc(S(=O)(=O)NC2CCN(C#N)C2)c1 (stereo not given) | / | / | / | / | / | -4%
CCNc1nnc(SCC(=O)NC2CCCCCC2)s1 | -14% | 9% | -1% | 3.5µM* | 3 | -8%
COC(=O)[C@H](CCSC)NC(=O)c1cc2c(cn1)[nH]c1ccccc12 | / | -34% | ? | 1.8µM* | ? | ?
Cc1ccc(OCc2cc(=O)n3ccsc3n2)c(NC(=O)c2ccco2)c1 | / | 3% | 15%[57 µM] | 23%[59 µM] | / | -17%
CCN1C(=O)/C(=C\c2ccc(-c3ccc([N+](=O)[O-])cc3OC)o2)SC1=Nc1cccc(C(=O)O)c1 | ? | 50µM* | 28µM* | 11µM* | -50* | 56µM*
CCOc1ccccc1NC(=O)c1ccc(F)c(S(=O)(=O)N2CCN(c3ccc(F)cc3)CC2)c1 | / | 3% | 26% | -6%[59 µM] | / | -6%
CC1=NOC(=O)/C1=C\c1ccc(-c2cc(Cl)ccc2Cl)o1 | / | ? | ? | ? | -23 | ?
O=C(O)c1ccc(-n2c(-c3cc(-c4ccco4)[nH]n3)n[nH]c2=S)cc1 | ? | 45µM* | 12% | 4%[0.501 µM] | ? | 20µM*
O=C(NCc1ccc2[nH]c3c(c2c1)CCCC3)N1CCOCC1 | / | -1% | / | ? | / | /
